Bioassay records from PubChem BioAssay.
F508del corr – CFTR F508del correction in bronchial cells; CFBE cells, YFP halide quenching; stimulated with forskolin plus potentiator P3; % fluorescence drop versus neutral controls; 0.36% of 350,000 active; activity (quench increase), % at 7.58 µM;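 active = mean added fluorescence quench of at least 8% versus neutral control, with both replicates also reaching 8%; inconclusive = only one of the mean or replicate conditions met; inactive = mean below 8% and not both replicates reaching 8%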;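 note: cells transiently co-express mutant CFTR-F508del with the halide-sensitive YFP; corrector assay measuring rescue of mutant channel to the surface after 24 h compound exposure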
PGC1a acetyl inh – PGC1a acetylation modulation, inhibitor mode; U2OS PGC1a acetylation, AlphaScreen anti-acetyl-lysine; with virally co-expressed GCN5 acetyltransferase; inhibition, % at 15.6 µM; 0.17% of 350,000 active; AID 651687;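 active = every replicate shows inhibition of at least 40%; inconclusive = mean inhibition at least 40% but some replicate below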;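 note: 0% = neutral control wells and 100% = positive control wells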
Env fusion inh – blocks HIV Env-driven cell-cell fusion. HeLa-JRFL Env/CEM21 cell fusion, luciferase. inhibition, % at 12.3 µM. 1.1% of 360,000 active;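 active = mean replicate inhibition score of at least 50 and every replicate individually at or above 50; inconclusive = only one of the two criteria met; inactive = mean below 50 and not all replicates reaching 50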;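 note: 0% = plate neutral controls and 100% = maraviroc near 300 nM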
GSIS activator – primary screen for activators of insulin secretion dependent on glucose, INS-1E cells, GLuc reporter luminescence | INS-1E GLuc reporter insulin secretion, 2-3 h | activation, % at 16.6 µM | 0.61% of 370,000 active;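 active = lowest replicate activation of at least 40%, so every replicate reaches that level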;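 note: 0% = median of neutral control wells and 100% = median of IBMX positive control wells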
EWS-Fli block – inhibitors of EWS/Fli oncoprotein transcriptional activity. 0.67% of 350,000 active. A673 NR0B1-luciferase reporter, viability-normalised. inhibition, % at 12.6 µM. AID 651661;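 active = mean inhibition of at least 50% after viability correction, with every replicate also passing that limit; inconclusive = mean reaches 50% but only one of two replicates passes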;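 note: firefly luciferase signal divided by Alamar Blue viability fluorescence both relative to DMSO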
PAX8 inh HTS – inhibitors of PAX8 transcriptional activity in RMG-I cells; RMG-I TPO-luciferase reporter, SteadyGlo, 24 h; inhibition, % at 12.6 µM; 1.2% of 360,000 active; AID 652154;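 active = mean replicate inhibition at least 60% with every replicate also reaching 60%; inconclusive = only one of the two criteria is met; inactive = mean below 60% and not all replicates reaching 60%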;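 note: luciferase light reporting Pax8 driven TPO promoter activity; plate controls were median of neutral control wells for no effect and mitoxantrone controls for full effect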
* = called active by the depositor; ? = inconclusive; . = no result shown; [ ] = dose if it differs, or a comment. In the library only some 2.7% were active in any assay of this set; here they are far more common.

SMILES	F508del corr	PGC1a acetyl inh	Env fusion inh	GSIS activator	EWS-Fli block	PAX8 inh HTS
CO[C@H]1CN(C)C(=O)c2cc(NS(=O)(=O)c3ccccc3)ccc2OC[C@H](C)N(Cc2nccs2)C[C@@H]1C	-1	-2	.	-11	6	17
C[C@@H]1CN([C@@H](C)CO)C(=O)c2cccc(NC(=O)Nc3ccccc3)c2O[C@H]1CN(C)C(=O)Nc1ccc(F)cc1	-2	3	.	18	5	3
CO[C@H]1CN(C)C(=O)c2cc(NC(=O)Cc3ccccc3)ccc2OC[C@H](C)N(C(=O)c2ccccc2F)C[C@H]1C	-1	-8	.	-5	4	10
COc1ccc(-c2ccc3c(c2)[C@H]2[C@H](CCN2S(=O)(=O)c2ccc(OC)cc2)[C@@H](CO)N3)cc1	20*	10	.	0	41	41
COc1ccc(OCCCC(=O)OCC(=O)Nc2c(C)nn(-c3ccccc3)c2C)cc1	0	85*	.	19	-4	-12
COc1ccccc1NC1=C(NC(C)=O)C(=O)c2ccccc2C1=O	8.2*	.	6	-25	-3	11
Cc1c(C(=O)Nc2ccc3c(c2)OCCO3)sc2nc(-c3ccccc3)cn12	.	-62	57*	-32	.	.
COc1ccccc1C(C[N+](=O)[O-])c1c(N)n(C)c(=O)n(C)c1=O (stereo not given)	0	-27	-16	-23	23	64*
C[C@H]1CCCCO[C@@H](CN(C)Cc2ccc(C(F)(F)F)cc2)[C@@H](C)CN([C@@H](C)CO)C(=O)c2cc(NS(C)(=O)=O)ccc2O1	-1	-2	55*[16.7 µM]	-2	10	2
CSc1nc(-c2ccccc2)c(C#N)c(=O)[nH]1	-1	1	-1	-15	6	-19
CC(=O)[C@@]1(O)Cc2c(O)c3c(c(O)c2[C@H](O[C@H]2C[C@H](N)[C@H](O)[C@H](C)O2)C1)C(=O)c1ccccc1C3=O	22*	.	95*	-3	59*	104*
Cc1onc(-c2ccccc2)c1C(=O)Nc1sc2c(c1C#N)CCC2	.	-2	67*	-45	.	.
CC(C)NC(=O)N(C)C[C@@H]1OCCCC[C@@H](C)Oc2ccc(N(C)C)cc2C(=O)N([C@@H](C)CO)C[C@@H]1C	1	5	3[16.7 µM]	10	.	3
C[C@@H]1CN([C@@H](C)CO)C(=O)Cc2cc(NS(=O)(=O)c3ccc(F)cc3)ccc2O[C@H]1CN(C)C(=O)Nc1ccc2c(c1)OCO2	-1	-16	1[16.7 µM]	-2	-3	-17
O=c1c2ccc(Cl)cc2[nH]c(=S)n1CCC1=CCCCC1	.	.	-402	166*	.	-8
C[C@@H]1CCCCO[C@@H](CN(C)S(=O)(=O)c2ccc(Cl)cc2)[C@H](C)CN([C@H](C)CO)C(=O)c2cc(N(C)C)ccc2O1	2	-36	12[16.7 µM]	2	-5	33
COc1cccc2cc(C(=O)NCCN3CCOCC3)c(=O)oc12	9.6*	.	8	5	-15	-3
COc1ccccc1S(=O)(=O)N[C@H]1CC[C@H](CC(=O)NCc2cccc(F)c2)O[C@@H]1CO	-4	5	6[16.7 µM]	-8	-8	7
CNC[C@@H]1Oc2ccc(NS(=O)(=O)c3cn(C)cn3)cc2C(=O)N([C@@H](C)CO)C[C@@H]1C	4	-4	-14[16.7 µM]	29	6	-21
COc1ccc(CN(C)C[C@@H]2OCCCC[C@@H](C)Oc3ccc(NS(=O)(=O)c4ccc(OC)cc4)cc3C(=O)N([C@@H](C)CO)C[C@H]2C)cc1	1	14	-21[16.7 µM]	6	2	0
COc1ccc(NS(=O)(=O)c2ccc3c(c2)[C@H]2C=CC[C@H]2[C@@H](c2ccc(C(=O)O)cc2)N3)cc1	-3	.	-4	-24	-5	-5
CN(C)C(=O)CCC(=O)N1CCCC(C(=O)c2ccc3c4c(cccc24)CC3)C1 (stereo not given)	-2	-5	80*	-13	-6	-20
CCN(CC)c1ccc(/C=C/c2cccc[n+]2C)c(OC)c1	1	.	53	-49	11	95*
Cc1ccc(-n2c(SCC(=O)Nc3nccs3)nc3c(c2=O)SCC3)cc1	.	5	-65	82*	.	.
O=C(CN1c2cccc3cccc(c23)S1(=O)=O)NCCc1ccccc1	-1	.	.	12	5	10
SMILES	F508del corr	PGC1a acetyl inh	Env fusion inh	GSIS activator	EWS-Fli block	PAX8 inh HTS
CC(=O)Nc1cccc(-c2cc(NC=O)c3ncc(-c4cccc(C(C)=O)c4)n3c2)c1	2	-10	15	1	19	81*
C[C@H]1CN([C@@H](C)CO)C(=O)c2cc(C#CCc3ccccc3)cnc2O[C@@H]1CN(C)C(=O)C1CC1	-2	-2	-2[16.7 µM]	72*	-2	.
O=C(Cn1ncc(Cl)c(Cl)c1=O)N1CCc2ccccc21	-5	-27	-100	-4	54*	66*
COc1ccc(-c2cnc3c(c2)C(=O)N([C@@H](C)CO)C[C@H](C)[C@@H](CN(C)C(=O)CN(C)C)O3)cc1	1	11	11[16.7 µM]	21	-20	.
Cc1ccccc1OCCOC(=O)c1c(-c2ccccc2)noc1C	3	7	25	-11	58*	28
CCC(=O)Nc1ccc(C(=O)N/N=C/c2cccnc2)cc1	.	-10	-78	44*	.	.
CCCCCC(=O)N[C@@H](c1ccccc1)[C@@H](O)C(=O)O[C@H]1C[C@@]2(O)[C@@H](OC(=O)c3ccccc3)C3[C@](C)(C(=O)[C@H](OC(C)=O)C(=C1C)C2(C)C)[C@@H](O)C[C@H]1OC[C@@]31OC(C)=O (stereo not given in full)	7	-19	.	-6	57*	.
